{"source": "PubChem BioAssay (Tox21)", "note": "Values without a mark were called inactive. The source made the active and inactive calls. Calls come from the whole dose curve; as a rule, active = well fitted curve in the direction sought with a large enough effect in the repeat runs; inconclusive = weak or mixed curves; inactive = flat fitted curve, though single readings scatter. % is set by controls: 0 for no effect and ±100 for the full control effect.", "data": [{"assay": "qHTS assay to test for compound auto fluorescence at 535 nm (green) in HEK293 cell free culture (AID 720682)", "conditions": "cell-free medium, green autofluorescence 485/535 nm, active compounds read high; series mostly up to 91.3 µM; activity change: at the top concentration", "outline": "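Cell-free medium (DMEM, 10% FBS) receives compound or DMSO by pintool. Plate read directly at Ex 485/Em 535 nm. Signal converted to fluorescein equivalency.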", "values": [{"smiles": "CC(=O)OCC1=C(C(=O)O)N2C(=O)[C@@H](N)[C@H]2SC1", "activity change": "0.0026% [at 18.6 µM]"}, {"smiles": "O=P(O)(O)c1ccccc1", "activity change": "0.0007%"}, {"smiles": "Oc1ccc(Cc2ccc(O)cc2)cc1", "activity change": "0.0023%"}, {"smiles": "C=C1CC[C@@]2(O)[C@H]3Cc4ccc(O)c5c4[C@@]2(CCN3CC2CC2)[C@H]1O5", "activity change": "-0.0659% [at 46 µM]"}, {"smiles": "CCC(C(N)=O)N1CCCC1=O", "note": "(configuration not stated)", "activity change": "-0.114% [at 46 µM]"}, {"smiles": "CN(C)CCc1c[nH]c2cccc(OP(=O)(O)O)c12", "activity change": "0.125%"}, {"smiles": "CCC1(c2ccccc2)C(=O)N(COC)C(=O)N(COC)C1=O", "activity change": "0.0394% [at 46 µM]"}, {"smiles": "CCCCCCCCSC(=O)Oc1cc(Cl)nnc1-c1ccccc1", "activity change": "-0.0114%"}, {"smiles": "CCOP(=S)(OCC)Oc1ccc(Cl)cc1Cl", "activity change": "-0.0407%"}, {"smiles": "C[C@H](N)C(=O)c1ccccc1", "outcome": "inactive"}, {"smiles": "COC(=O)c1ccc(CBr)cc1", "activity change": "0.145% [at 95.7 µM]"}, {"smiles": "CCN[C@@H](C)Cc1cccc(C(F)(F)F)c1", "activity change": "0.0355%"}]}]}
